Data from PubChem BioAssay (NCI).
This is part of a sample that, as a whole, favours compounds with a hit. Of some 83,000 tested, about 20% had one in any assay.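 Treatment: one concentration, 48 hours, 96-well format. Scoring: percent growth, with anything below 10 considered active.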 Activity calls are given as the source filed them.

Legend:
Experiment in all cases: NCI-60 one-dose screen, 48 h (100 = growth as untreated, 0 = no growth, -100 = all killed)
Conditions in all cases: 10 µM
HOP-92 NSCLC = system: HOP-92 NSCLC
786-0 renal = system: 786-0 renal
SN12C renal = system: SN12C renal
UO-31 renal = system: UO-31 renal
TK-10 renal = system: TK-10 renal
ACHN renal = system: ACHN renal
A498 renal = system: A498 renal
CCRF-CEM leukemia = system: CCRF-CEM leukemia
RPMI-8226 leukemia = system: RPMI-8226 leukemia
OVCAR-8 ovarian = system: OVCAR-8 ovarian
OVCAR-4 ovarian = system: OVCAR-4 ovarian
SK-OV-3 ovarian = system: SK-OV-3 ovarian
IGROV1 ovarian = system: IGROV1 ovarian
NCI/ADR-RES ovarian = system: NCI/ADR-RES ovarian
BT-549 breast = system: BT-549 breast
MDA-MB-435 melanoma = system: MDA-MB-435 melanoma
MCF7 breast = system: MCF7 breast
HCT-116 colon = system: HCT-116 colon
HCC-2998 colon = system: HCC-2998 colon
KM12 colon = system: KM12 colon

Measured: growth

CCOP(=O)(OCC)C(NC(C)=O)C(=O)SCCN (centres undefined)
inactive: HOP-92 NSCLC 108% | 786-0 renal 103% | SN12C renal 97.9% | UO-31 renal 81% | TK-10 renal 99.5% | ACHN renal 112% | A498 renal 91.7% | CCRF-CEM leukemia 100% | RPMI-8226 leukemia 109% | OVCAR-8 ovarian 109% | OVCAR-4 ovarian 110% | SK-OV-3 ovarian 117% | IGROV1 ovarian 110% | NCI/ADR-RES ovarian 105% | BT-549 breast 111% | MDA-MB-435 melanoma 111% | MCF7 breast 95.5% | HCT-116 colon 111% | HCC-2998 colon 104% | KM12 colon 112%

O=C(/C=C/c1ccco1)c1nc2ccccc2n1Cc1ccc(F)cc1
inactive: HOP-92 NSCLC 40.2% | 786-0 renal 67.6% | SN12C renal 79.2% | UO-31 renal 46.8% | TK-10 renal 92.1% | ACHN renal 79.1% | A498 renal 93.4% | CCRF-CEM leukemia 21.4% | RPMI-8226 leukemia 25.2% | OVCAR-8 ovarian 70.1% | OVCAR-4 ovarian 48% | SK-OV-3 ovarian 85.5% | IGROV1 ovarian 52.5% | NCI/ADR-RES ovarian 72.5% | BT-549 breast 59.7% | MDA-MB-435 melanoma 77% | HCT-116 colon 59.3% | HCC-2998 colon 57% | KM12 colon 50.8%
active: MCF7 breast 8.93%

CC(C)N=C([Se])NC(=O)c1cccs1
active: 786-0 renal 2.02% | SN12C renal -21.4% | RPMI-8226 leukemia -4.48% | OVCAR-8 ovarian -36.8% | SK-OV-3 ovarian -17.3% | IGROV1 ovarian 1.76% | NCI/ADR-RES ovarian -27% | MCF7 breast 1.79%
inactive: HOP-92 NSCLC 88.3% | UO-31 renal 12.4% | TK-10 renal 56% | ACHN renal 47.2% | A498 renal 36.6% | CCRF-CEM leukemia 29.7% | OVCAR-4 ovarian 83% | BT-549 breast 43.7% | MDA-MB-435 melanoma 37.4% | HCT-116 colon 13.3% | HCC-2998 colon 27.6% | KM12 colon 16.7%

COC(=O)C[C@](O)(CCC(C)C)C(=O)O[C@H]1C(OC)=C[C@@]23CCCN2CCc2cc4c(cc2[C@@H]13)OCO4
active: 786-0 renal -16.1% | SN12C renal -14.9% | UO-31 renal -25.3% | TK-10 renal -16.4% | ACHN renal -23.3% | A498 renal -19% | CCRF-CEM leukemia -5.42% | RPMI-8226 leukemia -19.5% | OVCAR-8 ovarian -38.8% | OVCAR-4 ovarian -22.7% | SK-OV-3 ovarian -8.41% | IGROV1 ovarian -19.3% | NCI/ADR-RES ovarian -2.69% | BT-549 breast -33.7% | MDA-MB-435 melanoma -32.6% | MCF7 breast -17% | HCT-116 colon -20.4% | HCC-2998 colon -62.4% | KM12 colon -22.3%

COc1cc2cc(C(=O)N3C[C@@H](CCl)c4c3cc(OC(=O)N3CCN(C(=O)CCC(=O)N5CCN(C)CC5)[C@@H]5CSSC[C@@H]53)c3ccccc43)[nH]c2c(OC)c1OC
inactive: HOP-92 NSCLC 19.3% | CCRF-CEM leukemia 25.2%
active: 786-0 renal -80.9% | SN12C renal -37.7% | UO-31 renal -65.2% | TK-10 renal 5.55% | ACHN renal -31.6% | A498 renal -10.8% | RPMI-8226 leukemia 6.09% | OVCAR-8 ovarian -32.1% | OVCAR-4 ovarian -6.42% | SK-OV-3 ovarian 3.05% | IGROV1 ovarian -50.7% | NCI/ADR-RES ovarian -56.6% | BT-549 breast -81.3% | MDA-MB-435 melanoma 3.09% | MCF7 breast -92.4% | HCT-116 colon -77.5% | HCC-2998 colon -99.1% | KM12 colon -74.6%

O=C(/C=C/c1ccco1)c1nc2ccccc2n1Cc1ccc(Br)cc1
active: HOP-92 NSCLC 3.99% | CCRF-CEM leukemia -6.79% | RPMI-8226 leukemia -5.78% | BT-549 breast 6.02% | MCF7 breast 2.72% | HCT-116 colon 8.16%
inactive: 786-0 renal 23% | SN12C renal 43.4% | UO-31 renal 34.4% | TK-10 renal 77.1% | ACHN renal 48.7% | A498 renal 105% | OVCAR-8 ovarian 46.7% | OVCAR-4 ovarian 46.5% | SK-OV-3 ovarian 103% | IGROV1 ovarian 31.6% | NCI/ADR-RES ovarian 25.7% | MDA-MB-435 melanoma 15.2% | HCC-2998 colon 12.7% | KM12 colon 20.7%

O=C(/C=C/c1ccc(Cl)cc1)c1nc2ccccc2n1Cc1ccc(F)cc1
inactive: HOP-92 NSCLC 16.7% | SN12C renal 19.7% | UO-31 renal 31.4% | TK-10 renal 58.1% | ACHN renal 23.5% | A498 renal 125% | OVCAR-8 ovarian 17.1% | OVCAR-4 ovarian 58.8% | SK-OV-3 ovarian 78.1% | IGROV1 ovarian 29% | MDA-MB-435 melanoma 12.1% | HCC-2998 colon 32.5% | KM12 colon 24.9%
active: 786-0 renal 5.13% | CCRF-CEM leukemia -13.1% | RPMI-8226 leukemia -20.2% | NCI/ADR-RES ovarian 7.75% | BT-549 breast 2.95% | MCF7 breast 9.25% | HCT-116 colon 3.49%

COC(=O)c1ccc(-n2cc(CCCN(CCNc3ccnc4cc(Cl)ccc34)C(=O)CCC(=O)O[C@@H]3O[C@@H]4OC5(C)CC[C@H]6[C@H](C)CC[C@@H]([C@H]3C)[C@@]46OO5)nn2)cc1
inactive: HOP-92 NSCLC 18.6% | 786-0 renal 52.4% | SN12C renal 44% | UO-31 renal 19.6% | TK-10 renal 60.5% | ACHN renal 36.3% | A498 renal 100% | CCRF-CEM leukemia 15.9% | RPMI-8226 leukemia 19.7% | OVCAR-8 ovarian 20.9% | OVCAR-4 ovarian 46.2% | SK-OV-3 ovarian 85.6% | IGROV1 ovarian 40.4% | NCI/ADR-RES ovarian 11.4% | BT-549 breast 43.2% | MDA-MB-435 melanoma 22.2% | HCT-116 colon 26% | HCC-2998 colon 49.5% | KM12 colon 32.6%
active: MCF7 breast -49.6%

Cc1c2oc3c(C)ccc(C(=O)N[C@@H]4C(=O)N[C@H](C(C)C)C(=O)N5CCC[C@H]5C(=O)N(C)CC(=O)N(C)[C@@H](C(C)C)C(=O)OC4C)c3nc-2c(C(=O)N[C@@H]2C(=O)N[C@H](C(C)C)C(=O)N3CC(=O)C[C@H]3C(=O)N(C)CC(=O)N(C)[C@@H](C(C)C)C(=O)OC2C)c(N)c1=O (some centres undefined)
inactive: 786-0 renal 19% | OVCAR-4 ovarian 21% | IGROV1 ovarian 17% | HCT-116 colon 22.3%
active: HOP-92 NSCLC -17.7% | SN12C renal 6.6% | UO-31 renal 3.68% | TK-10 renal 5.82% | ACHN renal 2.84% | A498 renal -68.7% | CCRF-CEM leukemia 2.91% | RPMI-8226 leukemia -13.1% | OVCAR-8 ovarian 0.349% | SK-OV-3 ovarian 7.97% | NCI/ADR-RES ovarian 4.49% | BT-549 breast -9.76% | MDA-MB-435 melanoma -66.1% | MCF7 breast 1.42% | HCC-2998 colon -20% | KM12 colon 2.23%

CCOC(=O)C1=C(Nc2ccccc2)C(=O)OC12C(=O)Nc1ccccc12 (centres undefined)
inactive: HOP-92 NSCLC 101% | 786-0 renal 108% | SN12C renal 110% | UO-31 renal 73.2% | TK-10 renal 137% | ACHN renal 107% | A498 renal 120% | CCRF-CEM leukemia 93.9% | RPMI-8226 leukemia 104% | OVCAR-8 ovarian 105% | OVCAR-4 ovarian 107% | SK-OV-3 ovarian 104% | IGROV1 ovarian 102% | NCI/ADR-RES ovarian 107% | BT-549 breast 103% | MDA-MB-435 melanoma 108% | MCF7 breast 95.6% | HCT-116 colon 109% | HCC-2998 colon 115% | KM12 colon 105%

O=C(/C=C/c1ccc(F)cc1)c1nc2ccccc2n1Cc1ccc(F)cc1
inactive: HOP-92 NSCLC 22.9% | SN12C renal 21.9% | TK-10 renal 12.2% | A498 renal 112% | OVCAR-4 ovarian 56.8% | SK-OV-3 ovarian 70.4% | IGROV1 ovarian 14.9%
active: 786-0 renal -31.5% | UO-31 renal -33.6% | ACHN renal -45.4% | CCRF-CEM leukemia 7.89% | RPMI-8226 leukemia -27.1% | OVCAR-8 ovarian 2.66% | NCI/ADR-RES ovarian -42.5% | BT-549 breast -23.8% | MDA-MB-435 melanoma -37.9% | MCF7 breast 7.32% | HCT-116 colon -56.9% | HCC-2998 colon -78.9% | KM12 colon -4.81%

O=C([Se]C1C=CCCC1)c1ccc(C(=O)[Se]C2C=CCCC2)s1 (centres undefined)
inactive: A498 renal 20.6%
active: HOP-92 NSCLC -39.7% | 786-0 renal -92.7% | SN12C renal -81.8% | UO-31 renal -100% | TK-10 renal -80.9% | ACHN renal -67% | CCRF-CEM leukemia -36.7% | RPMI-8226 leukemia -43.1% | OVCAR-8 ovarian -97.6% | OVCAR-4 ovarian -95.3% | SK-OV-3 ovarian -97.5% | IGROV1 ovarian -90.4% | NCI/ADR-RES ovarian -81.4% | BT-549 breast -65.7% | MDA-MB-435 melanoma -61.2% | MCF7 breast -37.1% | HCT-116 colon -43.1% | HCC-2998 colon -67.8% | KM12 colon -64.9%

COc1cc2cc(C(=O)N3C[C@@H](CCl)c4c3cc(OC(=O)N3CCN(C)[C@@H]5CSSC[C@H]53)c3ccccc43)[nH]c2c(OC)c1OC
active: HOP-92 NSCLC -40.2% | 786-0 renal -57.9% | SN12C renal -62.1% | UO-31 renal -52% | TK-10 renal -28.4% | ACHN renal -31.2% | A498 renal -37% | CCRF-CEM leukemia -23.1% | RPMI-8226 leukemia -33.9% | OVCAR-8 ovarian -30.2% | OVCAR-4 ovarian -54.7% | SK-OV-3 ovarian -26.3% | IGROV1 ovarian -61% | NCI/ADR-RES ovarian -56.1% | BT-549 breast -96.4% | MDA-MB-435 melanoma -65.9% | MCF7 breast -56.2% | HCT-116 colon -23.6% | HCC-2998 colon -79.9% | KM12 colon -9.39%

COc1cc2cc(C(=O)N3C[C@@H](CCl)c4c3cc(OC(=O)N3CCN(C)[C@@H]5CSSC[C@@H]53)c3ccccc43)[nH]c2c(OC)c1OC
active: HOP-92 NSCLC -4.54% | 786-0 renal -9.47% | SN12C renal -44.6% | UO-31 renal -33.5% | ACHN renal -41.3% | A498 renal -22.4% | CCRF-CEM leukemia -25.1% | RPMI-8226 leukemia -20.4% | OVCAR-8 ovarian -3.43% | OVCAR-4 ovarian -6.86% | SK-OV-3 ovarian -6.59% | IGROV1 ovarian 7.55% | NCI/ADR-RES ovarian -22.2% | BT-549 breast -82.6% | MDA-MB-435 melanoma -86.8% | MCF7 breast -8.94% | HCT-116 colon 5.27% | HCC-2998 colon -53.8% | KM12 colon 0.977%
inactive: TK-10 renal 13.8%

COP(=O)(CC(F)(F)C(F)(F)F)OC
active: HOP-92 NSCLC -29.8% | 786-0 renal -3% | UO-31 renal -81.8% | TK-10 renal -40.6% | ACHN renal -97.6% | CCRF-CEM leukemia 5.28% | OVCAR-8 ovarian -75.6% | OVCAR-4 ovarian -13.4% | MDA-MB-435 melanoma 9.6% | MCF7 breast 3.91% | HCT-116 colon -60.6%
inactive: SN12C renal 76.2% | A498 renal 131% | RPMI-8226 leukemia 12.3% | SK-OV-3 ovarian 118% | IGROV1 ovarian 50.2% | NCI/ADR-RES ovarian 61.8% | BT-549 breast 37.3% | HCC-2998 colon 91% | KM12 colon 94.6%
